# What was measured:
# Assay in all cases: PBM binding z-score (relative to random genomic background probes); higher = stronger binding; sequences stand for … in GC…GCGATTGACAGCGTAGAATGAAGG
# [1] = test system: PPARg:RXRa DBDmut IVT, anti-RXR (DBD mutation: RXRa K156A/R161A, NR concentration 270 nM, RXRa partner concentration 90 nM)
# How it was run: (§1)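 Custom Agilent 4×180K protein-binding microarrays carried double-stranded probes, each with a 34-nt variable region. These regions held direct-repeat seeds, single-nucleotide variants, half-site ablations and random human genomic background sequences. Ligand-free nuclear receptor dimers were incubated on the arrays for 1 h, antibodies against each partner (one per run) detected binding, and scanned fluorescence was regression-normalized. Binding z-scores take the random background probes as reference.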
# [2] = test system: PPARg:RXRa IVT, anti-PPARg (NR concentration 270 nM, RXRa partner concentration 90 nM)
# How it was run: as §1
# [3] = test system: PPARg DBDmut:RXRa IVT, anti-PPARg (DBD mutation: PPARg1 K132A/R137A, NR concentration 270 nM, RXRa partner concentration 90 nM)
# How it was run: as §1
# [4] = test system: PPARg DBDmut IVT, anti-PPARg (DBD mutation: PPARg1 K132A/R137A, NR concentration 270 nM)
# How it was run: as §1
# [5] = test system: PPARg homodimer (NR concentration 180 nM)
# How it was run: as §1
# [6] = test system: PXR:RXRa (NR concentration 270 nM, RXRa partner concentration 90 nM)
# How it was run: as §1
# [7] = test system: PXR homodimer (NR concentration 270 nM)
# How it was run: as §1
# [8] = test system: RARa:RXR (NR concentration 270 nM, RXRa partner concentration 90 nM)
# How it was run: as §1
# [9] = test system: RARa homodimer (NR concentration 270 nM)
# How it was run: as §1
# [10] = test system: RARb:RXRa (NR concentration 270 nM, RXRa partner concentration 90 nM)
# How it was run: as §1
Sequence,PBM binding z-score [1],PBM binding z-score [2],PBM binding z-score [3],PBM binding z-score [4],PBM binding z-score [5],PBM binding z-score [6],PBM binding z-score [7],PBM binding z-score [8],PBM binding z-score [9],PBM binding z-score [10]
GGAACGAGGGGATTCGAGTTGATAGCATGGCGAT,0.388,-0.0839,-1.62,-0.321,-1.3,0.0775,-0.14,-0.588,-0.71,-0.414
TCTTGTAGATCAATAGAGGTTAAGATAGTGCGCT,1.55,0.959,0.251,0.77,0.455,2.26,-0.0224,2.09,0.236,0.832
ATATGTAGGTTAGCTGGGGTCACTCAGACTAGGC,6.74,6.02,1.28,0.639,2.37,5.85,2.05,5.16,0.798,3.22
CCGCGGAGGACAACAGGAGGTCAGAGCTGCCAGA,0.131,0.105,-1.44,-1.52,2.29,2.44,0.34,2.5,0.536,3.04
ATAAGTAGGTTAGCTGGGGTCATTCAGACTAGGC,6.73,6.66,3.65,1.92,3.63,6.42,4.39,5.76,1.28,3.24
TGAATGAGGTTAAAGATCAGGGTACGTGGCGTCG,2.05,3.93,1.21,0.291,1.09,2.14,-0.073,3.31,-0.532,2.21
CTCGGAAGGTCGTGCTCAGGTGAGTATACCAAAC,0.012,0.881,-0.0386,-0.266,0.944,1.55,-0.228,2.36,-0.507,2.5
CCCACTGGGGCAGAAAGGTTACCATACCATCCGG,2.2,3.8,-0.946,-0.994,1.02,0.703,-0.212,1.59,-0.0999,1.86
CCTGCTAGGTCAATGGTCAGCTTAAGCAGCTCGC,4.75,4.06,-0.513,-0.387,1.92,1.05,-0.588,1.88,-0.443,3.84
TAGCCTAGGTCAGATCGGCCCAGTATACGCTATA,0.85,1.85,-0.244,-1.36,-0.0384,0.228,-0.754,0.84,-0.69,2.95
CCAGACAGATGAAAGGTAACTCAGTCTGGTACGC,-0.108,-0.154,-0.0341,-0.512,0.444,0.0908,0.0132,0.186,0.861,0.167
GATACTGGGTCAAGGCCAGAGTACGCGTATTGAT,6.7,7.44,0.217,1.07,1.49,1.23,-0.00412,1.72,0.506,3.48
TTCCCAAGGTGAGCTGAGGTCGTTGATCCAACTC,0.471,1.12,-1.17,-1.13,0.0355,4.98,0.698,2,-0.927,1.75
AACGAAAGGTCGTGAGGTGAGTATACAGAAAGGC,0.775,2.28,0.36,0.0984,1.96,3.37,0.132,4.22,0.704,4.04
TCTAGTTGGCCACGGAGGTCACACACGACGGGTA,1.59,2.78,1.61,0.255,2.19,4.03,0.788,3.94,0.587,3.35
TCTTGTAGATCAAAGGTTAAGAATGCCGAAGCCT,2.34,3.51,1.47,0.478,1.27,1.95,-0.149,2.85,0.414,1.87
TCGAGTAGGTAACCAATGGGGCATTCAGCTTTCT,2.5,1.74,-0.421,-0.752,-0.5,-0.372,-0.877,-0.292,-0.817,0.0352
GGAACGAGGGCATTGGAGTTGATAGCATGGCGAT,3.13,1.96,-0.193,-0.133,0.272,2.48,0.836,0.409,-0.598,1.72
TCTTGTAGATCAAGCAGGTTAAGTAAGCCTGAGT,1.68,0.377,0.298,-0.27,0.192,0.295,0.247,0.198,-0.203,0.138
GCGACTGGGGCATCAGCAGGTAACCATAACTTAA,3.85,3.1,-0.465,-0.924,0.206,-0.194,-0.176,0.582,-0.479,0.352
TCGAGTAGGTTAGCAATGGGGCATTCAGCTTTCT,2.43,1.46,-0.902,-1.37,-0.285,-0.264,-0.747,-0.123,-0.474,0.542
TCATATAGGTAAATGCTAGGTGAAAGTACGATCT,3.93,3.03,1.24,1.57,0.891,0.968,0.678,1.38,1.13,0.64
AGAACGAGGCCAATGAGTTGATAGCACGGGTGGC,1.54,0.862,0.703,0.331,-0.093,0.214,0.741,-0.114,0.0259,0.946
CGTCAATGTTCAACTAAGGTAACGTAAAGCACGC,0.201,0.781,0.0203,0.928,0.877,0.252,0.0149,1.05,0.784,0.573
ATCTCTAGGTAAGACGCAGTTCAGTGAAGAACGC,1.69,0.781,-0.276,0.85,0.0862,0.526,0.389,-0.309,0.278,0.0267

Sequence,PBM binding z-score [1],PBM binding z-score [2],PBM binding z-score [3],PBM binding z-score [4],PBM binding z-score [5],PBM binding z-score [6],PBM binding z-score [7],PBM binding z-score [8],PBM binding z-score [9],PBM binding z-score [10]
AGAACGAGGGCACGCTGAGTTGATAACAGAGTAG,4.19,3.68,0.246,0.187,0.159,1.33,0.018,0.895,-0.194,2.4
TCATATAGGTAAAAGGTTAAAGTCGGTGTGGTAA,4.98,5.34,1.14,1.22,2.21,3.01,1.15,4.32,2.65,2.64
TGAATGAGGCTAAAGATCAGGGAACGTGGCGTCG,-0.0886,1.02,0.37,-0.283,-0.62,-0.523,-0.778,-0.214,-0.864,0.177
AATACAGGGTCATCGTAGGCCCGAGTACGCACAG,2.64,3.72,0.916,-0.158,1.25,3.92,0.581,4.7,0.922,4.23
CCGAGTAGGTTATGGGGCATTCAGGCAACGGTGA,3.19,3.21,-0.378,0.039,0.874,-0.0382,0.0489,0.571,0.139,0.99
ATCGAAAGGTCGTGAGGTGAGAATACAGAAAGGC,0.36,2.7,1.67,0.86,1.7,3.16,0.322,4.19,0.587,4.13
TCGCCTAGGTCATTGGGCCAGTATAGTACGCATC,3.09,3.38,-0.283,-0.432,1.52,1.74,0.00603,2.24,-0.44,3.66
CGCCAAAGTTCAACTAAGGTAACGTAAAGCACGC,0.771,1.55,0.546,0.253,3.81,5.66,5.04,4.28,2.96,5.16
CCTGCTAGGTCATGGTCACCTAATCTACAGTATG,5,5.09,0.83,0.207,1.89,1.82,-0.294,2.75,-0.115,3.98
AGAATGAGGTTACCAAAGATCATGGAAACGCTTG,3.74,3.68,0.737,0.847,0.294,1.8,0.0925,2.58,0.108,2.11
ATCTCTAGGTAAAGTTCAGTGGAAGATCGATAGA,2.46,2.61,1.21,1.71,1.29,2.07,1.8,1.44,1.81,2.86
CCTGATAGGTCAATGGTCAGCTAAAGCAGCTCGC,3.36,3.31,-0.515,-0.301,2.74,2.07,0.0154,2.95,0.334,4.06
CGTCCAAGGTCAAAGGTCCGTGAAGAGATGACGG,3.4,4.24,0.753,0.764,2.99,4.61,1.12,5.96,0.563,5.32
GCTAGCAGGCCCTTTGGGTCACTCAATGACGGGC,-0.306,0.697,-0.724,-0.795,-0.401,-0.203,-0.555,0.51,-0.612,0.879
TCACATAGGTAAACAGGTGAAAGTCCGTAAGTTA,2.55,2.23,0.587,0.655,1.1,0.542,0.449,0.976,-0.0341,0.847
TCTCGGAGGACAAGAAGGTCAGAGCTTTCCAGAG,1.27,0.839,-0.347,-1,0.686,1.71,1.64,1.69,0.0458,3.07
TCTTGTACATCAATAGAGGTTAAGAAAGTGCGCT,1.8,1.66,1.53,1.13,0.454,2.94,0.485,1.98,0.123,1.08
ATATGTAAGTTAAGGGTCATTCAGGTTGGTTCGC,1.13,3.7,1.79,1.39,4.41,5.17,2.93,4.86,1.97,3.42
TCTATTGGTTGATTAGGGCAACCGAAACAGCGGA,1.96,1.31,1.58,0.647,1.38,0.573,0.277,0.835,0.652,1.06
TTACCATGGTGAAAGGTCGTTGATGCACGCCTTG,0.72,2.89,0.347,-0.209,0.983,2.74,0.676,3.2,-0.159,1.94
CGTCCAAGGTGATAGGAGGTCAGTGAAGACAGAT,1.37,2.78,0.0253,0.186,1.91,3.57,0.47,2.31,0.367,2.85
CGAACTAGGTCATCCAGGACAGTGATTACATTGA,8.17,8.1,1.9,1.24,1.15,1.95,1.25,2.17,0.703,3.98
CCTTACGGGTCACGAGGTTATAGCTCGACGAGCG,3.64,5.56,3.54,1.04,3.72,4.94,-0.0531,6.5,1.15,4.36
CCTACTGGGCCATGAGGTCATTGATATCAACGTT,4.24,5.54,0.512,-0.0861,2.41,4.71,3.85,4.49,0.257,2.91
